NS1 inh: blocks influenza NS1 protein function; Potency, µM (highest dose often 46.1 µM); hit rate 0.4% among 270,000; calls by dose curve; note: actives are rising curves; nearly all actives have a fitted effect of over 50% in size
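In this qHTS, NS1 from influenza A is expressed in budding yeast, where it slows growth. Cells are switched from glucose to 2% galactose medium (pH 6.0, -URA), treated with compound, and growth recovery is read at OD600.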
AmpC inh no detg: inhibitors of E. coli AmpC beta-lactamase without detergent; hit rate 0.52% among 330,000; P00811; Potency, µM (top dose mostly 57.1 µM), usual class: inhibitors; AmpC nitrocefin hydrolysis, absorbance 480 nm, 0.0001% Triton; note: nearly all actives have a fitted effect of over 20% in size
Target sequence (P00811 whole entry, looked up): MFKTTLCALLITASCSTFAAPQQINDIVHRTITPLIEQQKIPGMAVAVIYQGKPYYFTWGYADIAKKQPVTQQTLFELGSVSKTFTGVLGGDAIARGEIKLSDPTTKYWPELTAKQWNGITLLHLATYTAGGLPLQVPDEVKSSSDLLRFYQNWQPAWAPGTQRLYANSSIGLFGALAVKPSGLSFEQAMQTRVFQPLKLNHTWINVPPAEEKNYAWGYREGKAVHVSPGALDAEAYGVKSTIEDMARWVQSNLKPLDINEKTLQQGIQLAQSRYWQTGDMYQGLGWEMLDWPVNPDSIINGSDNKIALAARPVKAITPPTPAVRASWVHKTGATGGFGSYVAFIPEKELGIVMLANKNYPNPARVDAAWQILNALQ
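20 mM phosphate pH 7.0 + 0.01% (detergent screen) or 0.0001% Triton X-100; 5.3 nM AmpC reagent; cpd preinc 15 min RT; nitrocefin (800 uM stock) to start; A480 q20 s × 4 min; Activity was normalised to no-enzyme and no-compound control wells.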
CHX counter: affects cycloheximide protein synthesis inhibition readout, counter-screen; cell reporter, cycloheximide protein synthesis inhibition counterscreen; max response, %; hit rate 12% among 300,000; in the data active = max response mostly above about 13%, no sharp cut-off; inactive = mostly below about 14%; note: read at 38.3 µM for the half of the compounds with a filed dose
AmpC inh detg: inhibitors of E. coli AmpC beta-lactamase with detergent | P00811 | AmpC hydrolysis of nitrocefin, absorbance 480 nm, 0.01% Triton | Potency, µM (doses to about 114 µM), usual class: inhibitors | hit rate 0.041% among 370,000 | AID 485294; note: nearly all actives have a fitted effect of over 25% in size
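20 mM phosphate pH 7.0 + 0.01% (detergent screen) or 0.0001% Triton X-100; 5.3 nM AmpC reagent; cpd preinc 15 min RT; nitrocefin (800 uM stock) to start; A480 q20 s × 4 min; Activity was normalised to no-enzyme and no-compound control wells.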
Shiga toxin inh: blocks Shiga toxin action in Vero cells; Vero cells, Shiga toxin protein synthesis inhibition reporter; hit rate 9.2% among 290,000; AID 2315; inhibition, % at 38.7 µM; in the data active = inhibition mostly above about 28%, no sharp cut-off; inactive = mostly below about 43%
Of the large screens only hits and unclear results are named; the others gave an inactive call. Many of the other results were omitted from the sample, so hits are more common in it than they were. Unless noted, calls come from the whole dose curve; as a rule, active = well fitted curve in the direction sought with a large enough effect; inconclusive = small, poorly fitted or top-dose-only effect, or another doubt; inactive = no such curve, though single readings can be large; an effect the other way counts as inactive or inconclusive.

C/C(=N\NC(=O)c1ccn(C)n1)c1cccc(NC(=O)c2ccc(C)s2)c1	CHX counter 32, Shiga toxin inh 77
COc1ccc(/C=C2\N=C(c3ccc(C)cc3)OC2=O)cc1	none (no result: Shiga toxin inh)
O=C1c2ccccc2C(=O)N1CCCC(=O)N1CCc2ccccc21	none
Cc1cccc(Nc2ccc(C(=O)N3CCOCC3)cn2)c1	CHX counter 46, Shiga toxin inh 66
NS(=O)(=O)c1cc(C(=O)Nc2ccc3c(c2)OCCCO3)ccc1Cl	CHX counter 19, Shiga toxin inh 58
CC(C)(Cc1cccc(CC(C)(C)C(=O)O)c1)C(=O)O	none
Cc1cc(CN(C)C(=O)c2cc(COc3ccc(F)cc3Cl)on2)n[nH]1	CHX counter 33, Shiga toxin inh 117
CC(C)c1ccc(-c2nc3ccccc3s2)cc1	AmpC inh detg inconclusive
COc1ccc(OCc2cc(-c3ccc(Cl)cc3)no2)cc1	AmpC inh detg inconclusive (no result: NS1 inh)
Cc1cccc(-c2noc(-c3cc(C(C)C)[nH]n3)n2)c1	none (no result: NS1 inh, AmpC inh no detg, CHX counter, Shiga toxin inh)
Cc1cccc2c1OCC/C2=N\NC(=O)COc1ccccc1Cl	CHX counter 21, Shiga toxin inh 63
COc1ccc(C(=O)N/N=C/c2c[nH]c3ccccc23)cc1	CHX counter 31, Shiga toxin inh 69
Oc1cccc(Nc2ncnc3c2oc2ccccc23)c1	CHX counter 50, Shiga toxin inh 93
COc1cc(OC)cc(-c2oc3cccnc3c2C#CCCO)c1	AmpC inh detg inconclusive
COc1ccc(NC(=O)CN2CCCN(Cc3ccc(Cl)cc3)S2(=O)=O)cc1Cl	none (no result: NS1 inh, AmpC inh no detg, CHX counter, Shiga toxin inh)
O=[N+]([O-])c1cc2c(cc1CN1CCN(c3ccccc3)CC1)OCO2	CHX counter 34.9 (no result: Shiga toxin inh)
Cc1ccc(NC(=O)Cn2c(=O)n(CCCCC(=O)NCCc3ccccc3)c(=O)c3ccccc32)c(C)c1	none (no result: NS1 inh, AmpC inh no detg, CHX counter, Shiga toxin inh)
Cc1cc(SCC(=O)c2ccc(O)c(O)c2)n2nc(C)c(-c3ccccc3)c2n1	AmpC inh no detg 6.3µM
CN(Cc1nc(-c2ccccc2)no1)C1CCOCC1	CHX counter 46
CCN(CC)C(=O)CCc1nnc(Cc2cccc(C(F)(F)F)c2)o1	none
O=C(/C=C/c1ccc2ccccc2n1)N1CCN(S(=O)(=O)c2ccccc2F)CC1	none
CC(OC(=O)/C=C/c1ccc2ccccc2n1)C(=O)NCc1ccccc1 (stereo not drawn)	none (no result: NS1 inh, CHX counter, Shiga toxin inh)
CCOc1ccc(N(C(=O)c2ccccc2Cl)C2=NC(C)(C)CS2)cc1	CHX counter 28.3, Shiga toxin inh 65.6 (no result: NS1 inh)
CC(=O)c1cc(C#N)c(SCc2ccccn2)nc1C	CHX counter 47, Shiga toxin inh 68
O=C(N/N=C/c1ccccn1)c1ccc([N+](=O)[O-])cc1	CHX counter 36.4, Shiga toxin inh 100.0 (no result: NS1 inh)
COc1ccc(CCNC(=O)c2cc(S(=O)(=O)N3CCOCC3)ccc2F)cc1	none (no result: NS1 inh, CHX counter, Shiga toxin inh)
CC(OCc1ccccc1)C(NC(=O)OC(C)(C)C)C(=O)NC1COC2CC(n3ccc(=O)[nH]c3=O)OC12 (stereo not drawn)	none (no result: NS1 inh, AmpC inh no detg, AmpC inh detg)
CC(C)OC(=O)C(C)Oc1ccc(C(=O)NCCc2ccccc2)cc1 (stereo not drawn)	CHX counter 24.8, Shiga toxin inh 40.0
COc1ccc(N=NC2=C(O)CC(C)(C)CC2=O)cc1	CHX counter 47, Shiga toxin inh 124
Cc1nc(-n2nnc3ccccc32)c2c3c(sc2n1)CCCC3	none
O=C(NC(=S)Nc1ccccc1Cl)c1csnn1	CHX counter 38, Shiga toxin inh 42
CC(/C=N\NC(=O)c1cc(C)oc1C)=C\c1ccccc1	CHX counter 21.9, AmpC inh detg inconclusive
COc1cccc(CNC(=O)C2CCCN(c3nn4cc(-c5ccc(C)cc5)nc4s3)C2)c1 (stereo not drawn)	none (no result: NS1 inh, AmpC inh no detg, CHX counter, Shiga toxin inh)
CC(=O)c1cc2c(cc1NC(=O)CCn1cccc1)OCO2	none
COc1ccc(O)c(C(=O)CC(=O)c2ccccc2C)c1	CHX counter 58, Shiga toxin inh 76
C/C(=N/NC(=O)c1ccc(Br)o1)c1cccc(NC(=O)c2ccc(C)o2)c1	CHX counter 28, Shiga toxin inh 136
Cc1nc2cc(NC(=O)c3ccc(Br)s3)ccc2s1	CHX counter 62.9, Shiga toxin inh 117.1
CCN1CCN(Cc2c(C(=O)N/N=C(\C)c3ccc(Cl)c(Cl)c3)nnn2-c2nonc2N)CC1	none
CCCSc1ncc(Cl)c(C(=O)Nc2ccc(S(=O)(=O)N3CCCC(C)C3)cc2)n1 (stereo not drawn)	none (no result: NS1 inh, AmpC inh no detg, CHX counter, Shiga toxin inh)
O=C(N/N=C/c1ccc(F)cc1)c1ccccc1	CHX counter 32.7, Shiga toxin inh 125.7 (no result: NS1 inh)
COc1cccc(Cn2nnc(C(=O)NCc3ccc(Cl)cc3Cl)c2N)c1	none (no result: NS1 inh, AmpC inh no detg, CHX counter, Shiga toxin inh)
Cc1cc2c(cc1S(=O)(=O)CCC(=O)N1CCC(C)CC1)OCC(=O)N2	none (no result: NS1 inh, AmpC inh no detg, CHX counter, Shiga toxin inh)
O=c1cc(COc2ccccc2Cl)nc2scc(-c3ccccc3)n12	none (no result: NS1 inh, AmpC inh no detg, CHX counter, Shiga toxin inh)
N#C/C(=N/Nc1ccccc1[N+](=O)[O-])C(N)=S	none
Cc1cc(C)n(-c2ccc(C(=O)NC3=NCCS3)cc2)n1	CHX counter 41, Shiga toxin inh 92
N/C(CC1CC1(Cl)Cl)=N\OC(=O)c1ccccc1 (stereo not drawn)	CHX counter 45, Shiga toxin inh 71
OCCOCCNc1ncnc2c1cnn2-c1ccccc1	none
CCN1C(=O)/C(=C/C=C2/SCCN2C)SC1=S	CHX counter 59, AmpC inh detg inconclusive, Shiga toxin inh 78
Cc1c2c(nc3ccccc13)CCC(C(C)(C)C)C2 (stereo not drawn)	CHX counter 26, Shiga toxin inh 62 (no result: NS1 inh)
COc1ccc(-c2ccc(=O)n(CC(=O)Nc3ccccc3C(F)(F)F)n2)cc1	none (no result: NS1 inh, AmpC inh no detg, CHX counter, Shiga toxin inh)
Cc1cc(C)n(Cc2cccc(C(=O)N/N=C/c3cccnc3)c2)n1	CHX counter 10.0
COc1cccc(C(=O)CN2C(=O)C(C)(C)Oc3ccc(C(=O)N4CCCCCC4)cc32)c1	CHX counter 31.3
Cc1cc(C)c(C#N)c(OCC(=O)c2ccc(Br)cc2)n1	none
COc1cccc(NC(=O)CNC(=O)c2cccs2)c1	CHX counter 26, AmpC inh detg inconclusive, Shiga toxin inh 61
CCOC(=O)Cn1cnc(-c2ccc([N+](=O)[O-])cc2)c1	CHX counter 43, Shiga toxin inh 75
CCOc1ccc(NC(=O)C2CC(=O)NC(=Nc3ccc(Cl)c(Cl)c3)S2)cc1 (stereo not drawn)	none (no result: NS1 inh, AmpC inh no detg, CHX counter, Shiga toxin inh)
CNC(=O)c1ccc(Nc2nc(-c3ccccc3)nc3ccccc23)cc1	CHX counter 16, AmpC inh detg inconclusive
COc1cc(SC)ccc1C(=O)Nc1ccc2c(c1)OCO2	CHX counter 37, Shiga toxin inh 71
COc1ccc(CC(=O)N/N=C(/C)c2ccco2)cc1	none
Cc1ccc(OCC(=O)Nc2cc(C)on2)c([N+](=O)[O-])n1	CHX counter 35, Shiga toxin inh 105
Cc1onc(-c2ccccc2)c1C(=O)Nc1ccc(Cl)c(S(=O)(=O)N2CCOCC2)c1	none (no result: NS1 inh, CHX counter, Shiga toxin inh)

High-throughput results deposited in PubChem BioAssay by National Center for Advancing Translational Sciences (NCATS).
